Assay outcomes (PubChem)
PP1 inh: counter-screen for PP5 inhibitors: inhibitors of human PP1-alpha. purified PP1alpha, OMFP fluorescence. 0.9% of 320,000 active. P62136. inhibition, % at 6.7 µM;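 active = inhibition above the mean inhibition of all tested compounds plus 3 SD, computed separately for each screening campaign, cut at about 15% in these data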
Calb FLC: affects C. albicans growth with fluconazole | AID 1979 | 0.57% of 300,000 active | growth inhibition, % (concentration not given with the values) | C. albicans CaCi-2 (fluconazole-resistant clinical isolate) + fluconazole, Alamar Blue growth, 48 h;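 active = growth inhibition above about 58% in most replicates, limit read from the data, passing the limit was not always enough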;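 note: all wells also contain fluconazole at 8 µg/ml as a sub-toxic cotreatment; 0% = median of DMSO wells and 100% = median of geldanamycin control wells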
CSC inhib: cancer stem cell inhibition; 1.1% of 300,000 active; cancer stem cell-like cells viability, luminescence; inhibition, % at 7.5 µM; in the data active = inhibition above about 75%; tested in HMLE shEcad cells
PP5 primary: blocks human protein phosphatase 5 activity | P53041 | purified PP5c, OMFP substrate fluorescence | inhibition, % at 6.7 µM | 0.18% of 320,000 active;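 active = inhibition above the campaign's mean inhibition across all tested compounds plus 3 SD, cut at about 9.5% in these data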;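 note: 0% = DMSO only and 100% = 100 µM cantharidin control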
Mdm2 MdmX PPI: human Mdm2/MdmX binding inhibition; 3% of 330,000 active; inhibition, % at 8 µM; AID 485346; O15151+Q00987; SaOS-2 split-luciferase Mdm2/MdmX complementation, luminescence;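 active = inhibition of at least 50% at 8 µM in the primary screen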
Target sequence (O15151 whole entry, looked up): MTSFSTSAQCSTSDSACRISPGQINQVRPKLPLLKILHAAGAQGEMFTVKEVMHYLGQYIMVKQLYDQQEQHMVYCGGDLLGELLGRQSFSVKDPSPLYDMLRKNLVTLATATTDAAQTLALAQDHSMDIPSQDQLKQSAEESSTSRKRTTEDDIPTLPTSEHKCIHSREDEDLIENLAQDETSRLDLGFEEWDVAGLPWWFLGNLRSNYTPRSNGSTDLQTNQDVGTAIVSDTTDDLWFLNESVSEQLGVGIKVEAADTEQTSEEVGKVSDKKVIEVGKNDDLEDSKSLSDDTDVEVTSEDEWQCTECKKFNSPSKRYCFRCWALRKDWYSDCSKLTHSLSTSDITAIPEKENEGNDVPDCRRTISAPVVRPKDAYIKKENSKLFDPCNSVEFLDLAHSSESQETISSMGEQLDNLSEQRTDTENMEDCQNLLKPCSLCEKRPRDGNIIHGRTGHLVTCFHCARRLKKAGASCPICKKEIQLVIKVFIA
Target sequence (Q00987 whole entry, looked up): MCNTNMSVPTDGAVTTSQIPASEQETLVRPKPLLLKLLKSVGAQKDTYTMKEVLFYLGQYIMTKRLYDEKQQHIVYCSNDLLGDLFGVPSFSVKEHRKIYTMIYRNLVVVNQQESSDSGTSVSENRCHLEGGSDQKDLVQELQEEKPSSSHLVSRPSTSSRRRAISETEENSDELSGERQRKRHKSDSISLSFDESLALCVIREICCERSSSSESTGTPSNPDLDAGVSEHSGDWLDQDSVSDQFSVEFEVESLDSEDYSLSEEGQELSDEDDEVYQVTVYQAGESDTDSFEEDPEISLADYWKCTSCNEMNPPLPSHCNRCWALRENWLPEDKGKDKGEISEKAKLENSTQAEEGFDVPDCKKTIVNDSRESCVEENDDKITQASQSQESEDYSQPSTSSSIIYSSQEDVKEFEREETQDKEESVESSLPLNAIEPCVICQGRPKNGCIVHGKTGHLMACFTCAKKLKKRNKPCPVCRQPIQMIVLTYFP
Beta cell apopt: beta cell apoptosis inhibition. AID 435005. 0.8% of 300,000 active. protection from apoptosis, % (test concentration not listed). INS-1E cytokine-induced death, ATP luminescence, 48 h; percent of positive-control rescue, neutral wells zero;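 active = Every replicate reaches about 75%, or at least half do and their mean reaches it too, limit read from the data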;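 note: 0% = cytokine-treated negative control wells and 100% = positive control rescue; higher means more ATP so stronger rescue from cytokine killing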
Mdm2 MdmX conf: human Mdm2/MdmX binding inhibition, confirmed | shares compounds with Mdm2 MdmX PPI | luminescent assay | inhibition, % at 8 µM | 55% of 10,000 active | AID 489028; in the data active = inhibition above about 40%
Full FLuc ctr: counter-screen for Mdm2/MdmX inhibitors: full-length luciferase | SaOS-2 full-length luciferase counterscreen, luminescence | shares compounds with Mdm2 MdmX PPI | inhibition, % at 8 µM | 77% of 6,200 active | AID 504607;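 active = mean inhibition at 8 µM reaching about 37%, which flags the compound as non-specific, limit read from the data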;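 note: p53-null SaOS-2 cells with luciferase driven by a doxycycline-inducible promoter; compound on cells about two nights before reading with doxycycline added after day one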
Starred values were filed as active, the others as inactive; ! = repeats disagree. Only some compounds are listed: those with a hit (about 4.9% of all), similar ones and a draw of the others.

Screening C=CCn1c(=O)c2ccccc2n2c(SCC(C)=O)nnc12 returned PP1 inh -4, Calb FLC 13, CSC inhib -18, PP5 primary 3, Mdm2 MdmX PPI -5 and Beta cell apopt -9.
For CCN1CCN(c2ccc(NC(=O)CCc3c(C)nc4c(-c5ccc(F)cc5)c(C)nn4c3C)cc2)CC1 the results were PP1 inh 2, Calb FLC inconclusive, CSC inhib 81*, PP5 primary 3, Mdm2 MdmX PPI 55*, Beta cell apopt 12 and Mdm2 MdmX conf 36.
Screening COC1CCCN(C(=O)c2cccc(OC3CCN(S(=O)(=O)N(C)C)CC3)c2)C1 (stereo not drawn) returned PP1 inh -3, Calb FLC 10, CSC inhib 0, PP5 primary 0, Mdm2 MdmX PPI 5 and Beta cell apopt 1.
`NC(=O)c1sc2nc3c(c(-c4ccco4)c2c1N)CCC3` gave PP1 inh 0, Calb FLC inconclusive, CSC inhib -13, PP5 primary 2, Mdm2 MdmX PPI 77*, Beta cell apopt -51, Mdm2 MdmX conf 55* and Full FLuc ctr 25.
Screening COC(=O)c1[nH]c2ccc(Br)cc2c1NC(=O)C(C)N1CCN(C2CCCCC2)CC1 (stereo not drawn) returned PP1 inh 1, CSC inhib -2, PP5 primary 3, Mdm2 MdmX PPI 96*, Beta cell apopt -13, Mdm2 MdmX conf 34 and Full FLuc ctr 5.
Screening CCOC(=O)C1CCN(Cc2ccccc2C(F)(F)F)CC1 returned PP1 inh -4, Calb FLC 4, CSC inhib -17, PP5 primary 2, Mdm2 MdmX PPI -25 and Beta cell apopt -6.
`Cc1cc(-c2cn3ccccc3n2)c(C)n1-c1ccccc1` gave PP1 inh 12, Calb FLC 1, CSC inhib 3, PP5 primary 0, Mdm2 MdmX PPI -21 and Beta cell apopt 10.
Screening O=C(NNC1=C(C(=O)C(F)(F)F)CCC1)c1ccccc1Cl returned PP1 inh -2, Calb FLC 6, CSC inhib 56, PP5 primary 0, Mdm2 MdmX PPI 7 and Beta cell apopt 9.
`Cc1ccc(C2CC(c3cccs3)=NN2C(=O)CSC2=NCCS2)cc1` (stereo not drawn) gave PP1 inh 9, Calb FLC -5, CSC inhib 3, PP5 primary 5, Mdm2 MdmX PPI 55*, Beta cell apopt -9 and Mdm2 MdmX conf 28.
For Cn1nc(NC(=O)CC(C)(C)CC(=O)O)c2ccccc21 the results were PP1 inh 9, Calb FLC 3, CSC inhib 13, PP5 primary -3 and Mdm2 MdmX PPI -8.
Screening CCN(C(=O)C(C)N1C(=O)/C(=C/c2ccco2)SC1=S)C1CCS(=O)(=O)C1 (stereo not drawn) returned PP1 inh -7, Calb FLC -2, CSC inhib 28, PP5 primary -1, Mdm2 MdmX PPI 55*, Beta cell apopt -17 and Mdm2 MdmX conf 2.
Screening COc1ccc(C(=O)Nc2ccc(NC(=O)c3ccccc3)cc2)cc1S(=O)(=O)N1CCOCC1 returned PP1 inh 2, Calb FLC 2, CSC inhib -6, PP5 primary 2, Mdm2 MdmX PPI 86*, Beta cell apopt 6 and Mdm2 MdmX conf -5.
O=C1CC(/C=C/c2ccccn2)=Nc2ccccc2N1 was read as PP1 inh -3, Calb FLC 11, CSC inhib 5, PP5 primary -1, Mdm2 MdmX PPI 20 and Beta cell apopt -13.
Screening Cc1cccc(N(Cc2cc(=O)[nH]c3ccccc23)C(=O)CCl)c1 returned PP1 inh 1, Calb FLC 6, CSC inhib 105*, PP5 primary -1, Mdm2 MdmX PPI 100*, Beta cell apopt -16, Mdm2 MdmX conf 100* and Full FLuc ctr 56*.
COc1ccc(N/C=C/C(=O)c2sc(-c3ccccc3)nc2C)cc1 was read as PP1 inh 2, Calb FLC 16, CSC inhib 51, PP5 primary 3, Mdm2 MdmX PPI 59*, Beta cell apopt 6, Mdm2 MdmX conf 38 and Full FLuc ctr 98*.
For O=C(N/N=C(\Cc1ncc[nH]1)c1ccccc1)c1ccncc1 the results were PP1 inh -4, Calb FLC 8, CSC inhib 79*, PP5 primary 2, Mdm2 MdmX PPI 67*, Beta cell apopt 101*, Mdm2 MdmX conf 63* and Full FLuc ctr 30.
`N=c1c2c(-c3ccccc3)c(-c3ccccc3)n(Cc3ccccc3)c2ncn1CCCn1ccnc1` gave PP1 inh 15*, Calb FLC 1, CSC inhib 37, PP5 primary 2, Mdm2 MdmX PPI 100*, Beta cell apopt 4, Mdm2 MdmX conf 90* and Full FLuc ctr 10.
For O=C(N/N=C/c1cc(Br)cc(Br)c1O)c1cccc(S(=O)(=O)N2CCOCC2)c1 the results were PP1 inh -1, Calb FLC 17, CSC inhib 20, PP5 primary 2, Mdm2 MdmX PPI 59*, Beta cell apopt -11, Mdm2 MdmX conf 60* and Full FLuc ctr 30.
For COc1cc(OC)cc(N2CCN(S(=O)(=O)c3ccc(-n4cnnn4)cc3)CC2)c1 the results were PP1 inh -1, Calb FLC -6, CSC inhib 1, PP5 primary 2, Mdm2 MdmX PPI 20 and Beta cell apopt 1.
Screening COc1ccc(NC(=O)c2ccc(Oc3ncccn3)cc2)cc1 returned PP1 inh 2, Calb FLC 3, CSC inhib -5, PP5 primary 2, Mdm2 MdmX PPI 3 and Beta cell apopt -3.
`COC(=O)c1c(NC(=O)c2ccccc2N(C)S(=O)(=O)c2ccccc2)sc2c1CCCC2` gave Calb FLC -4.
`O=C(Nc1cc([N+](=O)[O-])ccc1Cl)C(Sc1ccccc1)c1ccccc1` (stereo not drawn) gave PP1 inh 3, Calb FLC -12, CSC inhib 22, PP5 primary 3, Mdm2 MdmX PPI 14 and Beta cell apopt 5.
CNC(=O)c1cc(S(=O)(=O)Nc2ccc3c(c2)OCO3)ccc1C was read as PP1 inh -2, Calb FLC 9, CSC inhib -15, PP5 primary -1, Mdm2 MdmX PPI 17 and Beta cell apopt -4.
